Assay [1] in a line: qHTS assay to identify aromatase inhibitors - cell viability counter screen (AID 743084).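 Further: cells stimulated with testosterone during compound exposure; nearly all actives have a fitted effect of over 55% in size.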 Further: potency means the concentration at half of the fitted maximal effect. For orientation: Quantitative high-throughput screening tests each substance at several concentrations.
In assay [2] the target is Aryl hydrocarbon receptor (Homo sapiens) (UniProt P35869). As to the kind of experiment: qHTS assay to identify small molecule that activate the aryl hydrocarbon receptor (AhR) signaling pathway (AID 743085). Further: nearly all actives have a fitted effect of over 15% in size. Further: potency means the concentration at half of the fitted maximal effect.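 On activation: HG2L7.5c1 human HepG2 liver cells with stably integrated DRE-driven firefly reporter; series mostly up to about 70 µM.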 In short, it runs like this: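 Reporter assay in engineered HepG2 line HG2L7.5c1, whose plasmid carries twenty dioxin responsive elements upstream of firefly luciferase. Treatment lasted 24 h at 37C; ONE-Glo luminescence gauged induction.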

The nature of assay [3]: qHTS assay to identify small molecule that activate the aryl hydrocarbon receptor (AhR) signaling pathway - cell viability counter screen (AID 743086). Further: nearly all actives have a fitted effect of over 45% in size. Further: potency means the concentration at half of the fitted maximal effect. A digest of the protocol:
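Cytotoxicity counter screen: CellTiter-Fluor signal (30 min, 37 C) in 4000 HepG2 cells/well carrying the DRE-luciferase reporter, following 24 h compound exposure at 37 C.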

The target in assay [4] is Peroxisome proliferator-activated receptor gamma (Homo sapiens) (UniProt P37231). As to the kind of experiment: qHTS assay to identify small molecule agonists of the peroxisome proliferator-activated receptor gamma (PPARg) signaling pathway (AID 743094; active means well fitted activation curve with a large enough effect in the signal ratio in the repeat runs, not every such curve was filed as active; the % refers to the signal ratio). In short, it runs like this:
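Beta-lactamase FRET fluorescence was the read-out after a 1 h room-temperature substrate step, following 17 h compound treatment at 37C of HEK293H cells expressing a UAS-driven bla reporter responsive to PPARg.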

A short description of assay [5]: qHTS assay to identify small molecule phospholipidosis (PLD) inducers (AID 1259344; active means well fitted curve in the direction sought with a large enough effect; an effect the other way counts as inactive or inconclusive). In short, it runs like this:
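Fluorescent phospholipid staining (LipidTOX Red) measured by automated microscopy in fixed HepG2 cells after 24 h treatment; nuclei counterstained with Hoechst 33342; amiodarone as reference inducer.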

Assay [6] addresses Nuclear receptor subfamily 1 group I member 2 (Rattus norvegicus) (UniProt Q9R1A7). As to the kind of experiment: Rat pregnane X receptor (rPXR) activation by small molecules, qHTS assay (AID 1346983). Further: nearly all actives have a fitted effect of over 20% in size. Conditions: rPXR luciferase reporter cells, One-Glo luminescence, 24 h; max activation: active compounds read high. A digest of the protocol:
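Luminescent readout (One-Glo luciferase, 30 min room temperature) followed 24 hr compound treatment at 37 C of rPXR cells plated 2,000 per well and preincubated 5hr; qHTS format with compounds delivered in DMSO.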

Assay [7] deals with Nuclear receptor subfamily 1 group I member 2 (Homo sapiens) (UniProt O75469). As to the kind of experiment: CYP3A4 induction through human pregnane X receptor (PXR) by small molecules, qHTS assay (AID 1346984). Further: nearly all actives have a fitted effect of over 40% in size. Further: potency means the concentration at half of the fitted maximal effect. A digest of the protocol: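 Luminescence readout: luciferase signal after One-Glo (30 min, room temperature), following 3 h at 37C with 3uM final Luciferin-IPA P450 substrate. Cells were DPX-2 (HepG2, PXR/CYP3A4-luc co-transfected) dosed for 24 h.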

For assay [8] the target is unchanged. As to the kind of experiment: Human pregnane X receptor (PXR) activation by small molecules, qHTS assay (AID 1346985). Further: nearly all actives have a fitted effect of over 40% in size. Further: potency means the concentration at half of the fitted maximal effect. In short, it runs like this:
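DPX-2 cells (HepG2 co-transfected with a PXR response element and a CYP3A4-promoter luciferase construct) were seeded at 2,000 per well, rested 5 hr at 37C, then exposed to DMSO-dissolved compounds for 24 hr. Activation was read as luciferase luminescence.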

Results filed as inconclusive are left out. A number with no mark means an inactive call. The source made the active and inactive calls. Unless noted, the call rests on the fitted dose curve; in most records, active means well fitted curve in the direction sought with a large enough effect in the repeat runs; inconclusive means weak or mixed curves; inactive means no such curve, though single readings can be large; an effect the other way counts as inactive or inconclusive.
On the % scale 0 is the no-effect control and ±100 the full control effect.

Chain of Nuclear receptor subfamily 1 group I member 2 (Rattus norvegicus) (Q9R1A7 whole entry, looked up): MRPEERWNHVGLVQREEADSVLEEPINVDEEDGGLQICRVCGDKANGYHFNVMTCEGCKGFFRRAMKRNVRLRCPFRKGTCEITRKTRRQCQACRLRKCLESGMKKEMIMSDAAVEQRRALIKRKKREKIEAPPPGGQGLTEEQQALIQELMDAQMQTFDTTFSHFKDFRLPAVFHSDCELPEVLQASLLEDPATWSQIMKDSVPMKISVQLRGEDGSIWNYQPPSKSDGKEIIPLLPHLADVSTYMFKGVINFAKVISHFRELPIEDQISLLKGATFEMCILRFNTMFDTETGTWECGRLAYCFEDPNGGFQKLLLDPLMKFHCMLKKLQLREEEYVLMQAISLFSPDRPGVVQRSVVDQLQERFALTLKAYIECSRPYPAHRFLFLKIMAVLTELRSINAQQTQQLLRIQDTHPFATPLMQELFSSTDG
Chain of Peroxisome proliferator-activated receptor gamma (Homo sapiens) (P37231 whole entry, looked up): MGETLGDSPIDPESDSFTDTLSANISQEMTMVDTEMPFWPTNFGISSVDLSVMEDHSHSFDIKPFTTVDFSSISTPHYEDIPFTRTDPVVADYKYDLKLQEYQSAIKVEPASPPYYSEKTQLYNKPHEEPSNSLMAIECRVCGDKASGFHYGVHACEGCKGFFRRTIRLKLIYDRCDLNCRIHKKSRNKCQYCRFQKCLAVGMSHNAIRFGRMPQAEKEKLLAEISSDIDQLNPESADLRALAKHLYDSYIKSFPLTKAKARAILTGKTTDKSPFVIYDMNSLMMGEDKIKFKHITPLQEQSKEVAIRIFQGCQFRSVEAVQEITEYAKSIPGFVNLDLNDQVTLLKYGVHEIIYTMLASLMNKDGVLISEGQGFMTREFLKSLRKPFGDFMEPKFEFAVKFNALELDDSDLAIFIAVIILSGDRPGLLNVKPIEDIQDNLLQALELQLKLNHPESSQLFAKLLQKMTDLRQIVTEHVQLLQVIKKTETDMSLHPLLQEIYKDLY
Chain of Aryl hydrocarbon receptor (Homo sapiens) (P35869 whole entry, looked up): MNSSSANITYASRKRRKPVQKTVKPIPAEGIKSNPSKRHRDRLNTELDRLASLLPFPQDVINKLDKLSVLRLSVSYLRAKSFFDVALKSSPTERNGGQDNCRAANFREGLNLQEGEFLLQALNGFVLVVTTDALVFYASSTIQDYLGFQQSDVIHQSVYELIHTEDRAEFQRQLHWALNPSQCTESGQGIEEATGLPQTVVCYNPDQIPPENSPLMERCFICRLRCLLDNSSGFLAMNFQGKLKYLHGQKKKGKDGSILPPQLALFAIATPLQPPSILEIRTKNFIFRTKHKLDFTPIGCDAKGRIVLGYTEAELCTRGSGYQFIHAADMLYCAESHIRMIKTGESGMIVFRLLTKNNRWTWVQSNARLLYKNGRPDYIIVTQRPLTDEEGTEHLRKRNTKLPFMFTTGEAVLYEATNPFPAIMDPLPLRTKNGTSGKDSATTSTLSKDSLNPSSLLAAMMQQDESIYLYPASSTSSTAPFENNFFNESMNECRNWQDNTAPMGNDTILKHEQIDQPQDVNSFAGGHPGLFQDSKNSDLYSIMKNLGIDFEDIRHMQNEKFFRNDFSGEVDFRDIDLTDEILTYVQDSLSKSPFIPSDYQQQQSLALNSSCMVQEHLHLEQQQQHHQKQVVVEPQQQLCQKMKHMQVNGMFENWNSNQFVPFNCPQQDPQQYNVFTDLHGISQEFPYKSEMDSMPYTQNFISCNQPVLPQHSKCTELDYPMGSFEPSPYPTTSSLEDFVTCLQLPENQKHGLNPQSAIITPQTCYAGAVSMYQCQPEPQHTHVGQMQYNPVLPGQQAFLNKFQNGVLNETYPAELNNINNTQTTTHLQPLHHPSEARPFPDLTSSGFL

In the case of `Cc1cc(C)c(NC(=O)C[C@H](CC(=O)O)c2cccc3ccccc23)c(C(=O)N2CCC3(CCCC3)CC2)c1`, the Potency entry in assay [1], in assay [2], in assay [3], in assay [4], in assay [5] and in assay [7] was “inactive” each time. Further, the max activation in assay [6] is 1.3%.
With `CC(=C\c1ccccc1)/C=C1/SC(=S)N(CC(=O)O)C1=O`, the Potency entry in assay [1], in assay [2], in assay [3], in assay [5] and in assay [7] was “inactive” each time. Besides, the max activation in assay [6] was 4.01%.
For the molecule `CCN(CC)Cc1cc(Nc2ccnc3cc(Cl)ccc23)ccc1O`, the Potency entry in assay [2], in assay [3], in assay [5], in assay [7] and in assay [8] was “inactive” throughout. The max activation in assay [6] is -2.52%.
`CCOc1cc(-c2nccc3cc(OC)c(OC)cc23)cc(OCC)c1OCC`: the Potency was 29.8 µM (active) in assay [1] and 2.11 µM (active) in assay [2]. The Potency entry in assay [4], in assay [5] and in assay [7] was “inactive” in each case. In assay [6], the max activation is 5.49%.
Turning to `C=CCN1CCCC1CNC(=O)c1cc(S(N)(=O)=O)cc(OC)c1OC` (stereo not drawn), the Potency result in assay [1], in assay [2], in assay [3], in assay [4] and in assay [5] was “inactive” each time. In addition, the max activation in assay [6] was -5.9%. The Potency in assay [7] is 14.1 µM (active).
`OC[C@@H](O)C(O)[C@H](O)CO`: the Potency result in assay [1], in assay [2], in assay [3], in assay [4], in assay [5] and in assay [7] was “inactive” throughout. For the same molecule, the max activation in assay [6] is -1.82%.
`COC(=O)[C@H]1[C@H]2C[C@@H]3c4[nH]c5cc(OC)ccc5c4CCN3C[C@H]2C[C@H](OC)[C@@H]1OC`: the Potency entry in assay [1], in assay [3], in assay [5] and in assay [7] was “inactive” each time. Further, the max activation in assay [6] is 6.76%.
`C=C1C(=O)O[C@H]2[C@H]1CC/C(C)=C\CC[C@@]1(C)O[C@@H]21`: the Potency in assay [1] is 18.8 µM (active); in assay [3] it was 16.8 µM (active). Also, the Potency result in assay [2], in assay [5] and in assay [7] was “inactive” in each case. In addition, the max activation in assay [6] is -19.8%.
Consider `C=C1CC[C@@H]2[C@](C)(CO)[C@H](O)CC[C@@]2(C)[C@@H]1C/C=C1/C(=O)OC[C@H]1O`, for which the Potency result in assay [2], in assay [3], in assay [5], in assay [7] and in assay [8] was “inactive” in each case. The max activation in assay [6] was -5.66%.
As to `CCN(CC)CCCC(C)Nc1cc(/C=C/c2ccccc2Cl)nc2cc(Cl)ccc12` (stereo not drawn), the results for the Potency in assay [2] and in assay [8] were 26.6 µM (active) and 22.4 µM (active), respectively. Also, the Potency result in assay [4], in assay [5] and in assay [7] was “inactive” each time. In addition, in assay [6], the max activation is -1.25%.
For `CO[C@H]1O[C@@H]2O[C@@]3(C)CC[C@H]4[C@H](C)CC[C@@H]([C@H]1C)[C@@]24OO3`, the Potency entry in assay [1], in assay [2], in assay [3], in assay [4], in assay [5] and in assay [7] was “inactive” in each case. Moreover, the max activation in assay [6] was -2.27%.
On to `CC(C)N=c1cc2n(-c3ccc(Cl)cc3)c3ccccc3nc-2cc1Nc1ccc(Cl)cc1`, for which the Potency result in assay [3], in assay [5], in assay [7] and in assay [8] was “inactive” in each case. The max activation in assay [6] was -3.58%.
In the case of `CC(=O)Nc1ccc(NC(=S)NC(=O)c2ccc(C(C)(C)C)cc2)cc1`, the Potency result in assay [1], in assay [3], in assay [4], in assay [5] and in assay [7] was “inactive” in each case. The Potency in assay [2] was 1.5 µM (active). Further, the max activation in assay [6] was -2.69%.
For the molecule `CN1c2cc(O)c(N=NC(N)=O)cc2CC1S(=O)(=O)O` (stereo not drawn), the Potency entry in assay [2], in assay [4], in assay [5], in assay [7] and in assay [8] was “inactive” in each case. Further, in assay [6], the max activation is 0.153%.
Consider `CCN(CC)CCOc1ccc2nc(N(C)C)sc2c1`, for which the Potency entry in assay [1], in assay [3], in assay [4], in assay [5] and in assay [7] was “inactive” each time. Moreover, the max activation in assay [6] is 2.91%.
In the case of `Nc1nc(=O)n([C@@H]2CS[C@H](CO)O2)cc1F`, the Potency entry in assay [3], in assay [5], in assay [7] and in assay [8] was “inactive” in each case. For the same molecule, the max activation in assay [6] is 2.33%.
`CCCCCCCCCCCCCCCCOCCOCCOCCOCCOCCOCCOCCOCCOCCOCCOCCOCCOCCOCCOCCOCCOCCOCCOCCOCCO`: the Potency entry in assay [2], in assay [5], in assay [7] and in assay [8] was “inactive” throughout. In addition, the max activation in assay [6] was -15.6%.

(Values after PubChem BioAssay (Tox21).)
